Screening results: PubChem BioAssay, National Center for Advancing Translational Sciences (NCATS)
Shown is part of a subset that was picked to be rich in hits.
Pf Dd2 growth: qHTS Primary assay for Inhibitors of Plasmodium falciparum Dd2 growth in vitro. P. falciparum Dd2 growth, SYBR Green, 72 h. Potency, µM (titrated, usually from 28.9 µM), inactives show at the highest dose activity, negative = inhibition, actives largely listed as inhibitors. actives 4.3% (n = 120,000). AID 1347417, 2020; active means well fitted inhibition curve with a large enough effect;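 further: plate controls were DMSO vehicle for no effect and reference drug for full effect; nearly all actives have a fitted effect of over 65% in size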
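Infected erythrocytes (Dd2, 0.3% parasitemia, 2.5% hematocrit final) are added to compound in RPMI-1640/Albumax II medium, grown 72 h at 37C in low oxygen, then lysed with saponin/Triton-X containing SYBR Green and read by fluorescence.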
Numbers without * were called inactive; i = inactive; [ ] = remark or other dose. Potency means the concentration at half of the fitted maximal effect.

SMILES	Pf Dd2 growth
CCOc1cc(=O)n2c(c1C(=O)NCc1cccc(F)c1)CCCCC2	25%
CCc1nc2cc(N3CCCC(C(=O)NC4CC4)C3)cnc2nc1CC (centres undefined)	i
O=C(N[C@H]1CCN2C(=O)c3cc(-c4ccccc4F)ccc3NC(=O)[C@H]12)c1cnccn1	5.6µM*
Cc1csc(CNC(=O)C2CCCN(C3CCN(Cc4cccnc4)CC3)C2)n1 (centres undefined)	-11%
CN1[C@@H](CCC(=O)NCc2cccnc2)CNC(=O)[C@@H]2[C@H]1CCN2Cc1ccc(O)cc1	22%
Cc1nc(CN2C[C@H](C(=O)NCc3cccc(F)c3)C[C@@H]2c2ccc(F)cc2)cs1	14µM*
O=C(c1ccnnc1)N1CC(F)(F)C[C@H]1c1nc(-c2ccncc2)no1	i
COc1ccc2cc3cc(C(=O)NCc4ccccc4OC)oc3nc2c1	i
Cc1ccc(C2Cn3nnc(C(=O)N4CCC(C(=O)Nc5ccc(F)c(Cl)c5)CC4)c3CO2)cc1 (centres undefined)	-15%
CCOc1ccc(N2CC(c3nc(-c4cc(OC)c(OC)c(OC)c4)no3)CC2=O)cc1 (centres undefined)	36%
O=C1CCC(C(=O)N2CCSCC2)CN1CCc1cccc(F)c1 (centres undefined)	0%
O=C1N(c2ccccc2)c2ccccc2C12CCN([S+](=O)([O-])c1ccccc1)C2 (centres undefined)	7.9µM*
CC(=O)NCCNC(=O)C[C@@H]1CCNC[C@@H]1Cc1cc(-c2ccccc2)on1	15%[44.1 µM]
COc1ccc(-c2cc(-c3ccc(N4CCOCC4)nc3)cn3cncc23)cc1	0.79µM*
Cc1ccc(CNC(=O)c2ccc3c(c2)N(C)C2CCCN2C3=O)cc1 (centres undefined)	i
CC1CCN(c2ccc(CNC(=O)CC3CCOCC3)cc2)CC1	i
CC(C)c1ccc(CN2CC(COc3ccccc3)C3(C2)CN(C(=O)c2cn[nH]c2)C3)cc1 (centres undefined)	-16%
O=C(NCC1CN(C(=O)c2cccc(Cl)c2)CC12CN(c1ccccc1)C2)C1CC1 (centres undefined)	i
CC(C)CN1C(=O)c2ccccc2C(C(=O)N2CCSCC2)C12CCCC2 (centres undefined)	-15%
Fc1ccc2nc([C@H]3CCN(Cc4ncc[nH]4)C3)[nH]c2c1	i
N#Cc1ccc(CN2CCCC3(CNc4ccccc4[S+](=O)([O-])N3)C2)cc1 (centres undefined)	i
Cc1ccc(C(=O)N2CCCN(Cc3ccncc3)C(c3ccccc3)CC(=O)NCC2)cn1 (centres undefined)	i
O=C(Nc1ccccc1)N1CCC(Oc2ccccc2-c2nc(-c3ccccc3)no2)C1 (centres undefined)	-5%
O=C(Nc1cccc(C(F)(F)F)c1)O[C@@H]1CO[C@H]2[C@@H]1OC[C@@H]2n1cc(-c2ccccn2)nn1	10µM*
CNC(=O)c1ccc(C2CCCN2C(=O)CCc2cc3n(n2)CCCNC3)s1 (centres undefined)	-2%
SMILES	Pf Dd2 growth
COC(=O)C1=CN(CC(=O)Nc2cccc(C)c2C)S(=O)(=O)N=C1C	42%
C[C@]1(CO)[C@H]2Cc3sc(NC(=O)c4c(F)cccc4F)nc3[C@@H](CC(=O)O)[C@]2(C)CC[C@H]1O	-4%
O=C(NCCN1CCOCC1)c1ccc(C2CCCNC2)cc1 (centres undefined)	-20%
CCOc1ccc2nc(N(Cc3cccnc3)C(=O)C3CCCCC3)sc2c1	2.2µM*
O=C(c1ccco1)N(Cc1cccnc1)c1nc2c(F)cc(F)cc2s1	i
Cc1ccccc1-c1nc(Cn2ccnc2C(C)C)c(C)o1	11µM*
O=C(O)C1CC2(CCN(C(=O)c3ccccc3N3CCCC3)CC2)CN1 (centres undefined)	2%
O=C(CSc1nc2cc(C(=O)NC3CCCC3)ccc2c(=O)n1CC1CCCO1)c1cccc(Cl)c1 (centres undefined)	10µM*
O=C(CC1CCCC1)N1CCC(Cc2nc(-c3ccc(F)cc3)no2)CC1	8%
CN(C(=O)CN1CCC2(CC1)C(C(=O)O)CC(=O)N2C)c1ccccc1 (centres undefined)	-7%
COc1cc(CNc2ccc3[nH]c(=O)[nH]c3c2)cc(Br)c1OCc1ccc(F)cc1	13µM*
Cc1cccc(-c2[nH]ncc2CN)c1	-12%
OCC1CN(C2CCC2)CC12CCN(C1CCC1)CC2 (centres undefined)	1%
COc1ccc(-n2nc3n(c2=O)CCN(Cc2ccc(F)cc2)C3)cc1	11%
COc1ccc(CN2CCC3(CC2)CC(O)CCO3)cc1OC (centres undefined)	2%
COc1cc(C(=O)Nc2sc3c(c2C(N)=O)CCC(C)C3)cc(OC)c1OC (centres undefined)	7%
Cc1ccc(C2(O)CCN(C(=O)C(=O)c3cccnc3)CC2)nc1	-7%
O=c1[nH]c(C2CCCN(Cc3ccsc3)C2)nn1-c1ccccc1 (centres undefined)	i
CN(c1cc(=O)c2ccnc(-c3ccc(O)c(F)c3)c2o1)C1CCOCC1	-23%[44.1 µM]
COc1ccc(N2CC(C(=O)NCCCc3ccccc3)NC2=O)cc1 (centres undefined)	-3%
O=C1COc2ccc(Nc3ccccc3)nc2CN1CCOc1ccccc1	-9%[44.1 µM]
Cc1noc(-c2cn(C3CCN(C(=O)C(C)Oc4ccccc4)CC3)nn2)n1 (centres undefined)	i
COc1ccc(-c2ccc3c(c2)C(=O)N2CCN(C(=O)C4CCNCC4)C[C@@H]2C(=O)N3)c(OC)c1	-16%
COC(=O)[C@@H]1Cc2c([nH]c3ccccc23)[C@H]2C[C@@H](NCCNC(C)=O)C[C@@H](c3ccccc3)N21	-14%
C=CCOC(=O)C1=C(C)N(Cc2cccc(Cl)c2)C(=O)CC1c1ccccc1Cl (centres undefined)	-24%
SMILES	Pf Dd2 growth
O=C(c1ccc2c(c1)N(Cc1ccccc1F)C(=O)c1ccccc1S2(=O)=O)N1CCCCCC1	i
O=C(CC1C(=O)NCCN1Cc1ccc(-c2ccccc2)cc1)NCc1ccco1 (centres undefined)	9%
Cc1cc(C)cc(C(=O)N2CCN(C(=O)c3nnn4c3COC(c3ccccc3)C4)CC2)c1 (centres undefined)	-7%
CC(=O)N1CCC(NC[C@@H]2C=C(C)[C@H](Cc3nc4ccc(F)cc4[nH]3)C[C@H]2C(C)C)CC1	11µM*
O=C(CCc1cccs1)N1CCOC(CCCc2ccccc2)C1 (centres undefined)	-4%
Cc1ccccc1CN1CCc2nc(N3CCN(c4ncccn4)CC3)ncc2C1	8.9µM*
Cc1ccccc1OC1(C(=O)O)CCN(c2ncccc2C(N)=O)CC1	-3%
Cc1ccc2oc(=O)c3cnn(CC(=O)Nc4ccc(Br)cc4C)c3c2c1	-6%
CN(C)CCN1CCC(N2CCN(C(=O)c3ccnn3C)CC2)C1=O (centres undefined)	-24%
CCC(C(=O)N1CCN(c2ccc(C#N)cn2)CC1)n1cccn1 (centres undefined)	1%
Cc1nc(C2CC(O)C2)cc(N(C)Cc2ccc3c(c2)OCO3)n1 (centres undefined)	-3%
CCc1nncn1C1CCN(S(=O)(=O)c2ccc(OC)cc2)CC1	i
Cc1cc(-c2nc3ncccc3o2)ccc1NC(=O)COc1cc(C)c(Cl)c(C)c1	4%
CCc1ccc(NC(=O)CC2C(=O)N(c3ccc(Cl)cc3)C(=O)N2C2CCCC2)cc1 (centres undefined)	10µM*
O=C(c1cccnc1)N1CCCC2(COc3ccccc3[S+](=O)([O-])N2)C1 (centres undefined)	11%
COc1cccc(Nc2ncc3c(n2)C(C)(C(=O)NCCN2CCOCC2)CC3)c1 (centres undefined)	i
CCc1ccc(NCc2cccn2-c2nnc(N3CCCCCC3)s2)cc1	-16%
COc1ccc(C(=O)N2CCCC3(C2)C(=NC2CCCCC2)NC(=O)N3c2cc(F)cc(F)c2)cc1 (centres undefined)	-10%
O=S(=O)(c1ccc2nc(Nc3cccc(F)c3)ccc2c1)N1CCCC1	-15%
O=C(CC1CCCC1)N1CC[C@@]2(O)CCN(Cc3ccccn3)C[C@H]2C1	-2%
CC(C)(C(=O)N1C[C@H](C2CC2)[C@@H](N)C1)c1ccccc1	6.3µM*
CCOc1ccc(N(CC)S(=O)(=O)N2CCCC(C(=O)Nc3cc(Cl)ccc3OC)C2)cc1 (centres undefined)	10µM*
COc1ccccc1N1CCN(C2CCCN(C3CCN(Cc4ccccc4)CC3)C2)CC1 (centres undefined)	13µM*
